Experiment [1] addresses Serine/threonine-protein kinase MARK2 (Homo sapiens) (UniProt Q7KZI7). As to conditions: at 1 µM.
In experiment [2] the target is PAS domain-containing serine/threonine-protein kinase (Homo sapiens) (UniProt Q96RG2). As to conditions: at 0.1 µM.
The target is the same in experiment [3]. Particulars: at 1 µM.
The target in experiment [4] is Phosphorylase b kinase gamma catalytic chain, skeletal muscle/heart isoform (Homo sapiens) (UniProt Q16816). As to conditions: at 0.1 µM.
Phosphorylase b kinase gamma catalytic chain, skeletal muscle/heart isoform (Homo sapiens), sequence (Q16816 whole entry, looked up, canonical isoform): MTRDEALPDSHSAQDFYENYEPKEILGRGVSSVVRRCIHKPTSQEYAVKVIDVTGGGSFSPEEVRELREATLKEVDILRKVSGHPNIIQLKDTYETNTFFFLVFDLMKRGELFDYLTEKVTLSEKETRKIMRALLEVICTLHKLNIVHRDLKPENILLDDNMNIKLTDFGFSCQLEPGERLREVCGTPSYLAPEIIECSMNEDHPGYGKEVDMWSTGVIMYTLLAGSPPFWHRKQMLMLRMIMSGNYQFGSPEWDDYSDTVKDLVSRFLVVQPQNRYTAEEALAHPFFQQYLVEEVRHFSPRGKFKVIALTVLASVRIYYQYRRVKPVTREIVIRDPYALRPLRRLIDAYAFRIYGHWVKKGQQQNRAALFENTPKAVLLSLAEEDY
For experiment [5] the target is unchanged. As to conditions: at 1 µM.
Experiment [6] addresses T1, Phosphorylase b kinase gamma catalytic chain, liver/testis isoform (Homo sapiens) (UniProt P15735).
T1 sequence (whole entry): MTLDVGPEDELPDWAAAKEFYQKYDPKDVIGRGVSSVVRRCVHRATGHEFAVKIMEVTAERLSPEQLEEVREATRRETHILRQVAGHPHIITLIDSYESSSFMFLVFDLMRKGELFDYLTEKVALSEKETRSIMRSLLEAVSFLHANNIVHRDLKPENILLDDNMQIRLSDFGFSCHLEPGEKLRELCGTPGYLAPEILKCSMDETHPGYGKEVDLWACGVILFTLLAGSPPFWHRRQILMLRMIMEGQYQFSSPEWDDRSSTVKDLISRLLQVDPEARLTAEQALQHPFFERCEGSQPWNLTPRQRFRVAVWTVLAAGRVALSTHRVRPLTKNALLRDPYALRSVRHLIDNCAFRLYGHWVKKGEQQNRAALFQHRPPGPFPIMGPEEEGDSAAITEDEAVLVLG
Particulars: at 0.1 µM.

Experiment [7] has as its target T1, Phosphorylase b kinase gamma catalytic chain, liver/testis isoform (Homo sapiens). As to conditions: at 1 µM.
Experiment [8] deals with Serine/threonine-protein kinase pim-1 (Homo sapiens) (UniProt P11309). As to conditions: at 0.1 µM.
Serine/threonine-protein kinase pim-1 (Homo sapiens), sequence (P11309 whole entry, looked up): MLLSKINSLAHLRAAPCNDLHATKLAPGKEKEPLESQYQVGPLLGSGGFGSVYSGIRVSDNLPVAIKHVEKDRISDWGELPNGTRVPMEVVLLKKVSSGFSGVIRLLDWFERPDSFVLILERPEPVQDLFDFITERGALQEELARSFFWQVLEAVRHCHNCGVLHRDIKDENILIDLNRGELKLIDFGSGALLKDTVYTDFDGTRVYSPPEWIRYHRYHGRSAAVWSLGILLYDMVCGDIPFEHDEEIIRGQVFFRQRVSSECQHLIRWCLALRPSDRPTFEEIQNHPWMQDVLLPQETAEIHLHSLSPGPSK
For experiment [9] the target is unchanged. Particulars: at 1 µM.
In experiment [10] the target is Serine/threonine-protein kinase pim-2 (Homo sapiens) (UniProt Q9P1W9). As to conditions: at 0.1 µM.
Serine/threonine-protein kinase pim-2 (Homo sapiens), sequence (Q9P1W9 whole entry, looked up): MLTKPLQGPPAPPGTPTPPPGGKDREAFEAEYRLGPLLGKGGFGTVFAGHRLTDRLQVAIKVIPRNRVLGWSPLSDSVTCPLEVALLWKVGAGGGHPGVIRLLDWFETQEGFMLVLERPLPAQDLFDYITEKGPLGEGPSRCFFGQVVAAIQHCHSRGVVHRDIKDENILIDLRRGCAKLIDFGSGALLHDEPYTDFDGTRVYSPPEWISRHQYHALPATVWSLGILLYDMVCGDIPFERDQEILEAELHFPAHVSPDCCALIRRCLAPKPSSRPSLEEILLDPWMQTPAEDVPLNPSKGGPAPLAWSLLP
The target is the same in experiment [11]. Particulars: at 1 µM.
Experiment [12] concerns the target Serine/threonine-protein kinase pim-3 (Homo sapiens) (UniProt Q86V86). As to conditions: at 0.1 µM.
Experiment [13] has the same target. Particulars: at 1 µM.
Experiment [14] deals with T2, MAP kinase-activated protein kinase 5 (Homo sapiens) (UniProt Q8IW41).
T2 sequence (whole entry): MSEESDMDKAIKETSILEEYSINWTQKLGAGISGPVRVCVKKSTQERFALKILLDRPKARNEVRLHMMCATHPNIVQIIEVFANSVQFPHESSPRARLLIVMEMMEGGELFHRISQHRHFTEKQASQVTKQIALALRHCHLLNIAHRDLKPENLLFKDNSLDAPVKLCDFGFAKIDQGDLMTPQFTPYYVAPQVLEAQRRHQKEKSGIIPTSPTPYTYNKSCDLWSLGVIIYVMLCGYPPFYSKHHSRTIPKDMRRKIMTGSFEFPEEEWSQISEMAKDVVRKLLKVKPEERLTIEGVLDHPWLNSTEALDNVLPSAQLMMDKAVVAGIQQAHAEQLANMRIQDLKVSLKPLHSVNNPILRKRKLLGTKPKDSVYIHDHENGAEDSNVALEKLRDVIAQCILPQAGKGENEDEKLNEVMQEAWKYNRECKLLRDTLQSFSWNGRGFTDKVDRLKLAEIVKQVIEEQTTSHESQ
Particulars: at 0.1 µM.

The target in experiment [15] is T2, MAP kinase-activated protein kinase 5 (Homo sapiens). Particulars: at 1 µM.
Experiment [16] concerns the target Serine/threonine-protein kinase SIK1 (Homo sapiens) (UniProt P57059). As to conditions: at 0.1 µM.
For experiment [17] the target is unchanged. Particulars: at 1 µM.
In experiment [18] the target is Serine/threonine-protein kinase SIK2 (Homo sapiens) (UniProt Q9H0K1). As to conditions: at 0.1 µM.
Serine/threonine-protein kinase SIK2 (Homo sapiens), sequence (Q9H0K1 whole entry, looked up): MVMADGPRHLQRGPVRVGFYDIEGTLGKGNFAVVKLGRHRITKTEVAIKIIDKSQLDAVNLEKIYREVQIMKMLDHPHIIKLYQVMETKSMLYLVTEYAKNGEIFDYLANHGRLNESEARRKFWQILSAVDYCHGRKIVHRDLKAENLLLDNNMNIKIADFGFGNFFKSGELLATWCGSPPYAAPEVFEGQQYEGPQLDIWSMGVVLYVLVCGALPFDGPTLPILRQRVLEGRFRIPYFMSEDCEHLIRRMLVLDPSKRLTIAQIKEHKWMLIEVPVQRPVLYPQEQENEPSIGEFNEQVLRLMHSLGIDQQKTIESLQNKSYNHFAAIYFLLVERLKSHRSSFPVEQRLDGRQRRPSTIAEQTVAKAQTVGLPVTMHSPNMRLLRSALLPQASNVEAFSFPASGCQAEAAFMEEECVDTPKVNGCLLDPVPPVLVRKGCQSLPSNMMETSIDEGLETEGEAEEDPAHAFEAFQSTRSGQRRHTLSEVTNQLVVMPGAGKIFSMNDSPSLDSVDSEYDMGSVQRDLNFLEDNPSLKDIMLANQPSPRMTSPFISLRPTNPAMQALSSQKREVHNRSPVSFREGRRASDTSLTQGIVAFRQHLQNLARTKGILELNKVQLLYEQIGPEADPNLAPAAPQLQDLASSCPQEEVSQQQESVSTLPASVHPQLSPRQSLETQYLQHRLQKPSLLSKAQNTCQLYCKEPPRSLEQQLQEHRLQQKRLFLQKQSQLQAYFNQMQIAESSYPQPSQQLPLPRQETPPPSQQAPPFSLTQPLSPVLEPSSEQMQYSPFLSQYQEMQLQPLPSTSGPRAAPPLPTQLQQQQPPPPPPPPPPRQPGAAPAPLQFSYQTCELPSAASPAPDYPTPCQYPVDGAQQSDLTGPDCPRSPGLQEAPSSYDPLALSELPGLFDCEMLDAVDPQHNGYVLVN
For experiment [19] the target is unchanged. As to conditions: at 1 µM.
The target in experiment [20] is T3, Serine/threonine-protein kinase TBK1 (Homo sapiens) (UniProt Q9UHD2).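 Note: values are the mean TBK1 inhibition, taken from the GSK PKIS screening data.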
T3 sequence (whole entry): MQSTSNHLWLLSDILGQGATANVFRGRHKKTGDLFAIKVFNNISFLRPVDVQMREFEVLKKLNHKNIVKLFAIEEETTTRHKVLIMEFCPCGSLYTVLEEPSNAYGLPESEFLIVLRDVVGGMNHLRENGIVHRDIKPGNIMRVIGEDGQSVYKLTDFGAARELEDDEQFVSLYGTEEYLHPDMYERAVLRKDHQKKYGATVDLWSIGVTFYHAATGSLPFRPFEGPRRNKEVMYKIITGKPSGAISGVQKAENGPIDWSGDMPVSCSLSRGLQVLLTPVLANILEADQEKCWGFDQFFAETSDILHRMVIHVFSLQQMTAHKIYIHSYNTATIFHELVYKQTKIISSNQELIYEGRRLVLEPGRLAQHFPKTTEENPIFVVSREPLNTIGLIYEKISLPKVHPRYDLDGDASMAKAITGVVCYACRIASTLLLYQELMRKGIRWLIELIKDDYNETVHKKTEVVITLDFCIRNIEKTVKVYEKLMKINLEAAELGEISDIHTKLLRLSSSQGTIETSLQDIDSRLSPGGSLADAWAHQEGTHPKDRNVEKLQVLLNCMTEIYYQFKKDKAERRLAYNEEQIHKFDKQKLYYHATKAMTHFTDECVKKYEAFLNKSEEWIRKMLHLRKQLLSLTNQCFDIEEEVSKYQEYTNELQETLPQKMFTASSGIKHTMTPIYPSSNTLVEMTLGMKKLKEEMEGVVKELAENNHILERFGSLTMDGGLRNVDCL
Particulars: at 0.1 µM.

In ChEMBL document CHEMBL1961873, “Compounds: GSK PKIS; Assays: Nanosyn kinase panel” (2012) one finds inhibition data, which are given here for 7 molecules.

A word on the inhibition: it is the relative decrease from the control value, in per cent.

Serine/threonine-protein kinase SIK1 (Homo sapiens), sequence (P57059 whole entry): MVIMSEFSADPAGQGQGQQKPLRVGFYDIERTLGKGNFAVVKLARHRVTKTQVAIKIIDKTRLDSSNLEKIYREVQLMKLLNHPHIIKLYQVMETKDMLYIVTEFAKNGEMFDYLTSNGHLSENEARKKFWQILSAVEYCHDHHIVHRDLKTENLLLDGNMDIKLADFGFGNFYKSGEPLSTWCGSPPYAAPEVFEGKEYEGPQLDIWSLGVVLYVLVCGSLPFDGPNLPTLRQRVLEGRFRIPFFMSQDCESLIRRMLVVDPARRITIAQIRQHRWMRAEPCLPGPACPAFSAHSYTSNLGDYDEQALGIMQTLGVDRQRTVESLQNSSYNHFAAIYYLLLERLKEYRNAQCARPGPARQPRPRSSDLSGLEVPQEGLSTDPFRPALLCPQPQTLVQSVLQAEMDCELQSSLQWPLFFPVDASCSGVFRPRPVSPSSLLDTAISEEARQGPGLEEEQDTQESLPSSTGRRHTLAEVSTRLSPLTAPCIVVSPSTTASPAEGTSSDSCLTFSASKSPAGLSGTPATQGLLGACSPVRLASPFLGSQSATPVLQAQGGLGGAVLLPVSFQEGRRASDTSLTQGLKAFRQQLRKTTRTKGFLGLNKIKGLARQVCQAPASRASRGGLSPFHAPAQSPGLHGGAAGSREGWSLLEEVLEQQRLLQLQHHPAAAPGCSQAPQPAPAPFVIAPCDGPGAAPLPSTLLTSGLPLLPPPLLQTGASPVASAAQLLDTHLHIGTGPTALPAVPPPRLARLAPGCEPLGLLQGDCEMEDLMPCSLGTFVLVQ
Serine/threonine-protein kinase MARK2 (Homo sapiens), sequence (Q7KZI7 whole entry, the tested form may be a part): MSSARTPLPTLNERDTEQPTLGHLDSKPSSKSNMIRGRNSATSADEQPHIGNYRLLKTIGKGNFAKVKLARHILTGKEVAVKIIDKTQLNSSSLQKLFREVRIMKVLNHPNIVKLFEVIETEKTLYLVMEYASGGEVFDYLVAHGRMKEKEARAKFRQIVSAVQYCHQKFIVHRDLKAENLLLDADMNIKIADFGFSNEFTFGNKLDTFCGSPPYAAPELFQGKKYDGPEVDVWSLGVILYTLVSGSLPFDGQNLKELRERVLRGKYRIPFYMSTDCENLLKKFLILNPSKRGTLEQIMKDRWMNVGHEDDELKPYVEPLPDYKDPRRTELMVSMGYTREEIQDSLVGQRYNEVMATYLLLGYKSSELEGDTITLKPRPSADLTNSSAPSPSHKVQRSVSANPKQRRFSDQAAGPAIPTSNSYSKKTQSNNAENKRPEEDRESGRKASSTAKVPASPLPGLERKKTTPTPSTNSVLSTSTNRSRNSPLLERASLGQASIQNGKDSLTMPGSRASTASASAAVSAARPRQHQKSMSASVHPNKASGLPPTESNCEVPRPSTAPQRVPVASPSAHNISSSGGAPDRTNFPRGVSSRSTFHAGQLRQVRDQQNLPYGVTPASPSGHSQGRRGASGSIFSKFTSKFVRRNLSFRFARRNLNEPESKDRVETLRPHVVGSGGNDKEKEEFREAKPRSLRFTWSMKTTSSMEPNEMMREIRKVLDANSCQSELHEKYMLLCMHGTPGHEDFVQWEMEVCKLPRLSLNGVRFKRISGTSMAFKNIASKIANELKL

Regarding `CS(=O)(=O)CCN(CC#N)Cc1ccc(-c2ccc3ncnc(Nc4ccc(OCc5cccc(F)c5)c(Cl)c4)c3c2)o1`, the inhibition in experiment [1] was -1.1%; in [2], -0.15%; in experiment [3], -0.89%; in experiment [4] it was 2.68%; in experiment [5], 5.37%; in experiment [6], 1.91%. The inhibition in experiment [7] is 1.52%; in [8] it was -1.56%; in [9] it was -0.76%; in experiment [10] it was -4.12%; in experiment [11], -3.72%; in experiment [12] it was -0.61%. In addition, the inhibition in experiment [13] was -0.3%; in experiment [14], 0.76%; in experiment [15], 1.23%; in experiment [16], 4.78%; in [17], 9.27%; in experiment [18], 1.11%. In addition, the values for the inhibition in experiment [19] and in experiment [20] were 0.48% and 0.72%, respectively.

Take `O=C1NC(=O)C(c2ccccc2Cl)=C1Nc1cccc(O)c1`: the inhibition in [1] is 8.31%; in experiment [2] it was 0.42%; in experiment [3], -0.94%; in experiment [4] it was 1.1%; in experiment [5] it was 1.82%; in experiment [6] it was 3.35%. In addition, the inhibition was 0.71% in experiment [7]; 1.24% in experiment [8]; 1.62% in experiment [9]; -0.21% in [10]; 0.28% in [11]; -0.32% in [12]. The inhibition in experiment [13] was -0.95%; in experiment [14], 0.71%; in experiment [15], 0.06%; in [16], 1.46%; in [17] it was 5.5%; in experiment [18] it was 8.17%. Besides, the results for the inhibition in [19] and in experiment [20] were 10.7% and 2.04%, respectively.

`O=C1NC(=O)C(c2ccc(Cl)cc2)=C1Nc1ccc(Cl)c(C(=O)O)c1`: the inhibition is 2.17% in experiment [1]; -0.66% in experiment [2]; -1.05% in experiment [3]; -1.07% in experiment [4]; 1.44% in [5]; -3.95% in experiment [6]. Moreover, the inhibition is -5.8% in [7]; -0.65% in experiment [8]; -0.5% in experiment [9]; 1.05% in experiment [10]; 0.1% in experiment [11]; 0.19% in experiment [12]. Further, the inhibition in experiment [13] is -0.33%; in experiment [14], -0.91%; in [15], -0.59%; in [16], -6.41%; in experiment [17], -4.82%; in [18], -6%. Further, the inhibition in experiment [19] was -3.21%; in [20], -0.72%.

Turning to `COc1cc2c(cc1Nc1nc(N3CCc4ccccc43)c3cc[nH]c3n1)N(C(=O)CN(C)C)CC2`, the inhibition in experiment [1] was 0.39%; in experiment [2], 1.45%; in experiment [3] it was -0.16%; in [5], 3.14%; in experiment [6], 3.23%; in experiment [7] it was 0.08%. The inhibition was 0.66% in experiment [8]; -0.15% in [9]; -0.35% in [10]; 0.38% in experiment [11]; -0.4% in [12]; -1.08% in experiment [13]. For the same molecule, the inhibition in experiment [14] was 0.04%; in experiment [15], -1.65%; in [16], 3.24%; in experiment [17], 7.48%; in [18] it was 2.51%; in experiment [19], -3.15%. Further, the inhibition in [20] turned out to be 0.22%.

On to `CN1CCC(C(=O)Nc2n[nH]c3nnc(-c4ccccc4)cc23)CC1`, for which the inhibition is 0.72% in experiment [1]; 0.17% in [2]; 0.71% in [3]; 5.33% in [4]; 11.3% in [5]; 6.18% in experiment [6]. Besides, the inhibition was 9.48% in experiment [7]; 1.63% in [8]; 3.41% in [9]; 0.6% in experiment [10]; 1.49% in [11]; -0.11% in experiment [12]. Also, the inhibition in experiment [13] was 3.84%; in experiment [14], 1.41%; in [15] it was 3.73%; in [16], 7.3%; in experiment [17], 7.57%; in [18] it was 6.82%. Further, the inhibition worked out at 8.16% in experiment [19] and 2.09% in [20].

Consider `CCCN1CCC(Oc2cc(Nc3nc(Nc4cccc(F)c4C(N)=O)c4cc[nH]c4n3)c(OC)cc2Cl)CC1`, for which the inhibition in experiment [1] is 1.3%; in experiment [2], 0.73%; in experiment [3], 1.6%; in experiment [4], 1.4%; in experiment [5], 24.2%; in [6] it was -0.41%. In addition, the inhibition in experiment [7] came out at 0.31%; in experiment [8] it was 4.08%; in experiment [9], 25.4%; in [10], 0.5%; in experiment [11], 2.68%; in [12], 1.54%. Moreover, the inhibition was 10.5% in [13]; -0.3% in experiment [14]; -0.07% in experiment [15]; -0.37% in [16]; 2.28% in [17]; -0.16% in experiment [18]. In addition, the inhibition was -0.62% in experiment [19] and -0.35% in experiment [20].

Regarding `CCn1c(-c2nonc2N)nc2ccncc21`, the inhibition in [1] was 1.6%; in experiment [2], 0.79%; in experiment [3] it was 0.01%; in experiment [4], 1.54%; in experiment [5], 2.74%; in experiment [6] it was 2.66%. The inhibition is -0.15% in experiment [7]; -0.28% in experiment [8]; -0.66% in experiment [9]; 0.35% in [10]; 0.12% in [11]; -0.49% in [12]. The inhibition in experiment [13] was -1.56%; in experiment [14] it was 0.36%; in experiment [15], -0.69%; in [16], -0.38%; in experiment [17], 8.47%; in experiment [18], 5.56%. For the same molecule, the results for the inhibition in experiment [19] and in [20] were 3.95% and 2.23%, respectively.
